The supplement of paper PMC7411054
Counter-ions that a name gives are not always drawn.

Tests used:
Test in all cases: lowest phenotypically active concentration; higher = less potent
Settings in all cases: treatment time: 24 h
[1] = tested on: HepG2-ACTB-RAB5A
In short: (§1)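 Live-cell features were measured per well and normalised to solvent control wells after fifteen gene-edited A549, HepG2 and WPMY1 reporter lines had been treated for 24 h at 0.3, 1, 3 or 9 µM in four wells each. A condition was deviating when ≥3 of 4 wells sat beyond the 95th percentile of control Euclidean distances. It was reproducible when the median replicate Pearson correlation exceeded the 95th percentile of non-replicates. Phenotypic activity demanded both.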

[2] = tested on: HepG2-TUBA1B-RELA
In short: as §1

[3] = tested on: WPMY1-GM130-SQSTM1
In short: as §1

[4] = tested on: HepG2-CANX-COX4
In short: as §1

[5] = tested on: HepG2-GM130-SQSTM1
In short: as §1

[6] = tested on: WPMY1-TUBA1B-RELA
In short: as §1

[7] = tested on: HepG2-TP53BP1-CLTA
In short: as §1

[8] = tested on: WPMY1-TP53BP1-CLTA
In short: as §1

Row | Compound | lowest phenotypically active concentration [1] | lowest phenotypically active concentration [2] | lowest phenotypically active concentration [3] | lowest phenotypically active concentration [4] | lowest phenotypically active concentration [5] | lowest phenotypically active concentration [6] | lowest phenotypically active concentration [7] | lowest phenotypically active concentration [8]
1 | CC(CN(C)C)CN1c2ccccc2CCc2ccccc21 (stereo not given) [trimipramine] | 9 µM | 9 µM | 9 µM |  |  |  |  | 
2 | Cc1c(O)cccc1C(=O)N[C@@H](CSc1ccccc1)[C@H](O)CN1C[C@H]2CCCC[C@H]2C[C@H]1C(=O)NC(C)(C)C [nelfinavir] | 9 µM | 9 µM | 3 µM | 3 µM | 9 µM | 9 µM |  | 
3 | CCOC(=O)c1c(CSc2ccccc2)n(C)c2cc(Br)c(O)c(CN(C)C)c12 [arbidol] | 9 µM | 9 µM | 9 µM | 9 µM | 9 µM |  | 9 µM | 
4 | CNCCCN1c2ccccc2CCc2ccccc21 [desipramine] | 9 µM | 9 µM | 9 µM |  |  | 9 µM |  | 
5 | O=C(NCCN1CCC(n2c(=O)[nH]c3ccccc32)CC1)c1cc2cc(F)ccc2[nH]1 | 9 µM | 9 µM | 9 µM | 9 µM | 9 µM | 9 µM | 9 µM | 9 µM
6 | Cc1cc(CS(=O)(=O)c2ccccc2)cc(OCc2ccc(CN3CCC[C@@H]3CO)cc2)c1 [PF 543 hydrochloride] | 9 µM |  |  |  | 9 µM |  | 9 µM | 
7 | O=C(Nc1nc2cc(C(F)(F)F)cc(NC3CC3)n2n1)c1cccnc1 |  | 9 µM |  | 3 µM |  |  | 9 µM | 3 µM
8 | CN(C)CCCN1c2ccccc2CCc2ccc(Cl)cc21 [clomipramine] | 9 µM | 9 µM | 9 µM |  |  | 9 µM | 9 µM | 9 µM
9 | N#Cc1cccc(-c2c[nH]c3ncnc(N4CCOCC4)c23)c1 | 3 µM | 1 µM |  | 3 µM | 3 µM |  | 3 µM | 3 µM
10 | CN1CCN(c2ccc(-c3cccc(CN4CCOCC4)c3)cc2NC(=O)c2c[nH]c(=O)cc2C(F)(F)F)CC1 |  | 9 µM | 9 µM |  | 9 µM | 9 µM | 9 µM | 9 µM
11 | CN1C(=O)/C(=C2/Nc3ccccc3/C2=N/O)c2ccc(Br)cc21 | ≤ 0.3 µM |  | ≤ 0.3 µM | 3 µM |  |  |  | 
12 | CCN(CCO)CCCC(C)Nc1ccnc2cc(Cl)ccc12 (stereo not given) [hydroxychloroquine] |  | 9 µM | 9 µM |  | 9 µM | 9 µM |  | 
13 | CC(=O)Nc1ccc(NC(=S)NC(=O)c2ccc(C(C)(C)C)cc2)cc1 [Tenovin-1] |  | 3 µM | 1 µM | 3 µM |  | 1 µM | 9 µM | 1 µM
